Records with an inconclusive call do not appear. Some compounds were tested as several samples or in several runs, with calls that do not always agree. Active and inactive are the calls of the source. How the source made its calls, unless noted: active means hit-call score of the fitted dose curve at least 0.9, where 1 is the maximum; inconclusive means response in the unintended direction; inactive means score below 0.9.
How the values were obtained:
[1] = ATG_PPRE_CIS: Attagene CIS-FACTORIAL HepG2 Assay for human Peroxisome Proliferator-activated Response Element (PPRE) (AID 2282958; active means hit-call score of the fitted dose curve at least 0.9, where 1 is the maximum; inactive means score below 0.9); conditions: HepG2 PPRE cis-element reporter, Attagene transcription factor profiling; actives raise or lower the signal
Procedure, shortened: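 Read-out: fluorescent reporter mRNA fragments resolved by capillary electrophoresis after RT-PCR. HepG2 cells carried transiently transfected PPRE-driven cis reporter constructs and were dosed for 24 h; gain or loss of signal fitted relative to DMSO.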

[2] = target: Glucocorticoid receptor (Homo sapiens) (UniProt P04150); assay: ATG_GR_TRANS: Attagene TRANS-FACTORIAL HepG2 Assay for human Glucocorticoid Receptor (GR) (AID 2282978); conditions: HepG2 Attagene TRANS GR reporter, mRNA transcription;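 further: activators score as hits since higher reporter transcript over DMSO is fitted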
Sequence of Glucocorticoid receptor (Homo sapiens) (P04150 whole entry, looked up, the tested form may be a part): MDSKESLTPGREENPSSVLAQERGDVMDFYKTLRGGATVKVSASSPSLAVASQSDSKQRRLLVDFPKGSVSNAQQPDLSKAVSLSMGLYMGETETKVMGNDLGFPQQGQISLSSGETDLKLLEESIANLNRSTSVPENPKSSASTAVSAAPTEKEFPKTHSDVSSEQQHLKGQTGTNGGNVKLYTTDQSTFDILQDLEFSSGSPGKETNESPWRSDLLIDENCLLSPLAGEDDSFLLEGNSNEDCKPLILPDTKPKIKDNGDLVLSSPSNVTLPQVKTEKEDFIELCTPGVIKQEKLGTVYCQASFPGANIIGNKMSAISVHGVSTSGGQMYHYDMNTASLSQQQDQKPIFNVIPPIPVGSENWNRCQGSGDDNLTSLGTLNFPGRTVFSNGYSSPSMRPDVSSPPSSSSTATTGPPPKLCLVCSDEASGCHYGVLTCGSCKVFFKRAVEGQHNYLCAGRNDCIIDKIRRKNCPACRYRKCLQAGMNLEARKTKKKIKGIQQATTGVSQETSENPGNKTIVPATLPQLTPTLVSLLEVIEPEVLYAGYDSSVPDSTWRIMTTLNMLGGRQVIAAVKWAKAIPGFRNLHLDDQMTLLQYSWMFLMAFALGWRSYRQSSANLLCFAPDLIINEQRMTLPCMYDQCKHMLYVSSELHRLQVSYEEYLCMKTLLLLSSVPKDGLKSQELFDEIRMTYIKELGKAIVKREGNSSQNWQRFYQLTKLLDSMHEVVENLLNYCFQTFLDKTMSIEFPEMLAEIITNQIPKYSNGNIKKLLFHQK
Procedure, shortened: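 Transient MRTU transfection of HepG2 (GAL4-UAS reporters, exogenous NR-GAL4 chimeras), 24 h dosing. Readout: reporter transcript via RT-PCR + capillary electrophoresis fluorescence. Positive direction vs DMSO baseline.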

[3] = target: Oxysterols receptor LXR-alpha (Homo sapiens) (UniProt Q13133); assay: ATG_LXRa_TRANS: Attagene TRANS-FACTORIAL HepG2 Assay for human Liver X Receptor alpha (LXRa) (AID 2282980); conditions: HepG2 Attagene TRANS reporter, LXRa transactivation
Procedure, shortened: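 In this multiplexed TRANS system, compounds act on HepG2 cells carrying GAL4-UAS reporter units and a receptor-GAL4 fusion for 24 h. Induced reporter RNA is amplified, fluorescently labelled and sized by capillary electrophoresis, with DMSO as baseline.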

[4] = target: Oxysterols receptor LXR-beta (Homo sapiens) (UniProt P55055); assay: ATG_LXRb_TRANS: Attagene TRANS-FACTORIAL HepG2 Assay for human Liver X Receptor beta (LXRb) (AID 2282981); conditions: HepG2 Attagene TRANS GAL4-LXRb reporter, mRNA
Procedure, shortened: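 Cells: HepG2, transiently transfected with GAL4-UAS reporter units plus LXRb-Gal4 fusion. Treatment: 24 h. Detection: reporter mRNA by RT-PCR, 6-FAM labelling, HpaI digestion, capillary electrophoresis.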

[5] = target: Nuclear receptor subfamily 4 group A member 2 (Homo sapiens) (UniProt P43354); assay: ATG_NURR1_TRANS: Attagene TRANS-FACTORIAL HepG2 Assay for human Nuclear Receptor Related Protein 1 (NURR1) (AID 2282985); conditions: HepG2 Attagene TRANS reporter, mRNA readout
Sequence of Nuclear receptor subfamily 4 group A member 2 (Homo sapiens) (P43354 whole entry, looked up): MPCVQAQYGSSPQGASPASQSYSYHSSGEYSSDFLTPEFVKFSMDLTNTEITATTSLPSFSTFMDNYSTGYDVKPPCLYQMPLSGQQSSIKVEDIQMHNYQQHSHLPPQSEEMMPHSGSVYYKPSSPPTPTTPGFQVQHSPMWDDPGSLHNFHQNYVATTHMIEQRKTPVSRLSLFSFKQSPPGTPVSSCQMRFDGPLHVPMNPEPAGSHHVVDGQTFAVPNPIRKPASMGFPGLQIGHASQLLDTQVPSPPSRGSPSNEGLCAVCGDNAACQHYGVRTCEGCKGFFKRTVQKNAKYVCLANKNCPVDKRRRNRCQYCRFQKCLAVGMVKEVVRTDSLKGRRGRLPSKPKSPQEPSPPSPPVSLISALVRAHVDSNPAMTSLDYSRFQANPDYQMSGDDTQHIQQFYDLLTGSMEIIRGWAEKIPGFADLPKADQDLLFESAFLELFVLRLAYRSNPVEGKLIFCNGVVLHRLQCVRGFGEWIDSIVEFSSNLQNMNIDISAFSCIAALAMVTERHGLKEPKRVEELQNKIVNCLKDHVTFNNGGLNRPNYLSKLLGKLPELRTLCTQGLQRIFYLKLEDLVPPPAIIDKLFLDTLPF
Procedure, shortened: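 Cells: HepG2, transiently transfected. Exposure: 24 h. Detection: fluorescence of labelled RT-PCR products separated by capillary electrophoresis; upward fit versus DMSO.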

[6] = target: human Peroxisome Proliferator-activated Receptor alpha (PPARa), PPARA (gene 5465) (UniProt Q07869); assay: ATG_PPARa_TRANS: Attagene TRANS-FACTORIAL HepG2 Assay for human Peroxisome Proliferator-activated Receptor alpha (PPARa) (AID 2283001)
Sequence of human Peroxisome Proliferator-activated Receptor alpha (PPARa), PPARA (gene 5465) (Q07869 whole entry, looked up, the tested form may be a part): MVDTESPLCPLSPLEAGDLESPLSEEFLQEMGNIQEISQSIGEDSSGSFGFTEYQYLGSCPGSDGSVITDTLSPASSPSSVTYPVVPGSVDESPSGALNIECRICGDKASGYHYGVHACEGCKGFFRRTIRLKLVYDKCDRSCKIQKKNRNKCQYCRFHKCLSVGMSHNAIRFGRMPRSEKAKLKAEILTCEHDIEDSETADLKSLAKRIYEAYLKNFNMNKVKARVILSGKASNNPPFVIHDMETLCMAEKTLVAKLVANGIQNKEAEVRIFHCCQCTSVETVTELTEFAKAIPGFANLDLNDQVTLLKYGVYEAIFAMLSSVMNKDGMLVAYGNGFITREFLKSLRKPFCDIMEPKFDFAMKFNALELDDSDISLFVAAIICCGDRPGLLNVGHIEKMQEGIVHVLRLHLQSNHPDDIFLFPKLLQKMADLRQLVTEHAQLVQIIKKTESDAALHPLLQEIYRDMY
Procedure, shortened: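 Reporter transcripts from GAL4-UAS units in transfected HepG2 were quantified 24 h after dosing. Detection used reverse transcription, PCR, fluorescent primer extension and capillary electrophoresis, with DMSO as baseline.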

[7] = target: Peroxisome proliferator-activated receptor gamma (Homo sapiens) (UniProt P37231); assay: ATG_PPARg_TRANS: Attagene TRANS-FACTORIAL HepG2 Assay for human Peroxisome Proliferator-activated Receptor-gamma (PPARg) (AID 2283007)
Sequence of Peroxisome proliferator-activated receptor gamma (Homo sapiens) (P37231 whole entry, looked up, the tested form may be a part): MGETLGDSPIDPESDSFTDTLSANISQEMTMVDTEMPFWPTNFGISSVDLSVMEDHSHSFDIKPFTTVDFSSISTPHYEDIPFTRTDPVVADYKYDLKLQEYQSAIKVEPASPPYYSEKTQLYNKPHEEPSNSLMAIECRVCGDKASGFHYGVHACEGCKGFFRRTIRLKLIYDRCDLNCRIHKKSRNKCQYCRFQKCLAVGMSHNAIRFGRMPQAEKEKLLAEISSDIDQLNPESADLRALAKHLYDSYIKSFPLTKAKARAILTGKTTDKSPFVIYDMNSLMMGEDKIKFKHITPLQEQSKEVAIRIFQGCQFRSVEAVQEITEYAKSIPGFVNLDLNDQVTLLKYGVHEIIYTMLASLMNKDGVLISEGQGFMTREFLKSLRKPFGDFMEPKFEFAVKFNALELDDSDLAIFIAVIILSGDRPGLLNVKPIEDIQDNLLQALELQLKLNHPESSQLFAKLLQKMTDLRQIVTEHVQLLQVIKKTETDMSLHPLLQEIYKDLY
Procedure, shortened: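 Read-out: reporter mRNA induction, detected by fluorescence after RT-PCR and capillary electrophoresis. Transiently transfected human HepG2 liver cells carrying a chimeric NR-Gal4 construct were dosed for 24 h; activity was fitted upward relative to DMSO.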

[8] = target: human RAR-related Orphan Receptor beta (RORb), RORB (gene 6096) (UniProt Q92753); assay: ATG_RORb_TRANS: Attagene TRANS-FACTORIAL HepG2 Assay for human RAR-related Orphan Receptor beta (RORb) (AID 2283010)
Sequence of human RAR-related Orphan Receptor beta (RORb), RORB (gene 6096) (Q92753 whole entry, looked up, the tested form may be a part): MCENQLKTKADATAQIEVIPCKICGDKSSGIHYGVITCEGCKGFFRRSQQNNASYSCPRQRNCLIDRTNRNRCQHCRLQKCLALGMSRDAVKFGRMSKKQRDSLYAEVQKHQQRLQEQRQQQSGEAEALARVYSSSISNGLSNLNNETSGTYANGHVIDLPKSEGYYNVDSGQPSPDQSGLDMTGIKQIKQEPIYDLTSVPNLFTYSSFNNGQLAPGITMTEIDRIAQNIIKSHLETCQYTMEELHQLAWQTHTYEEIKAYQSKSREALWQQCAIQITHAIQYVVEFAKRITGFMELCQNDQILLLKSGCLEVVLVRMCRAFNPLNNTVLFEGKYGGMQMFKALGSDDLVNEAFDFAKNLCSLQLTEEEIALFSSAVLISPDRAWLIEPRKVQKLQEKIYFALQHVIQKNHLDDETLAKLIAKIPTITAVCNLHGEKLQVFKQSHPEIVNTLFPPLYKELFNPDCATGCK
Procedure, shortened: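 HepG2 cells were transiently transfected with multiplexed GAL4-UAS reporter units expressing chimeric nuclear receptor–GAL4 proteins, then dosed for 24 h. Reporter mRNA was quantified by RT-PCR with fluorescent labelling and capillary electrophoresis; gain of signal was fitted relative to DMSO.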

[9] = target: human RAR-related Orphan Receptor gamma (RORg), RORC (gene 6097) (UniProt P51449); assay: ATG_RORg_TRANS: Attagene TRANS-FACTORIAL HepG2 Assay for human RAR-related Orphan Receptor gamma (RORg) (AID 2283011)
Sequence of human RAR-related Orphan Receptor gamma (RORg), RORC (gene 6097) (P51449 whole entry, looked up, the tested form may be a part): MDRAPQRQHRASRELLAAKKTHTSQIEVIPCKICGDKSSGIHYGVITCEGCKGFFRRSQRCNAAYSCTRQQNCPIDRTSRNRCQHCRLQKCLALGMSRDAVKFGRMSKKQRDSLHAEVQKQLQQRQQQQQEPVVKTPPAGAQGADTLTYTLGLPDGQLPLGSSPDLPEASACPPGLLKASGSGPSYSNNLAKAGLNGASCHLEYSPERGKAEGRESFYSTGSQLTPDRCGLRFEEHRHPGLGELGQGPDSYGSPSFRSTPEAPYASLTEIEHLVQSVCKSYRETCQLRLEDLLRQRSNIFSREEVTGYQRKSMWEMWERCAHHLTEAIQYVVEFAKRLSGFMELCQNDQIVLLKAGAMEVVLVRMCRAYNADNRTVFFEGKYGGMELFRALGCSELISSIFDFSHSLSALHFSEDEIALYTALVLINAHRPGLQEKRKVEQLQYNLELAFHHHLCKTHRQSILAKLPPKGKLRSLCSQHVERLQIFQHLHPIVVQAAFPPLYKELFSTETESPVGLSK
Procedure, shortened: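 Chimeric RORg-Gal4 transactivation in transfected HepG2; 24 h exposure; RT-PCR/capillary electrophoresis readout of reporter mRNA, DMSO baseline.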

[10] = target: human Thyroid Receptor alpha (THRa1), THRA (gene 7067) (UniProt P10827); assay: ATG_THRa1_TRANS: Attagene TRANS-FACTORIAL HepG2 Assay for human Thyroid Receptor alpha (THRa1) (AID 2283014)
Sequence of human Thyroid Receptor alpha (THRa1), THRA (gene 7067) (P10827 whole entry, looked up, the tested form may be a part): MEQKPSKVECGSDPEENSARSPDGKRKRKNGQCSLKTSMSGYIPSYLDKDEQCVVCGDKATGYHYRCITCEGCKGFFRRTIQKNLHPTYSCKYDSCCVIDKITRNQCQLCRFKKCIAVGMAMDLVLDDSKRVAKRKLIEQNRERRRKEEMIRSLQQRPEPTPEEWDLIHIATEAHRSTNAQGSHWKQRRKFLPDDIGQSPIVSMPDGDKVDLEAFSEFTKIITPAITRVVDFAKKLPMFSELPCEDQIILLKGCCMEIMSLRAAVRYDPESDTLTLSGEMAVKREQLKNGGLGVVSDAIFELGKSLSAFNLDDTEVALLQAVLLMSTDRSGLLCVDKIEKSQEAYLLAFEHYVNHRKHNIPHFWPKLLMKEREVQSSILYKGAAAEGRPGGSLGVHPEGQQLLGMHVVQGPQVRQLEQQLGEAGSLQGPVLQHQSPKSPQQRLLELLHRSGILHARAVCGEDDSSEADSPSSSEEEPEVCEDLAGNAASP
Procedure, shortened: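 Measured here is mRNA from a GAL4-UAS reporter in transfected HepG2 cells carrying a Gal4-fused receptor, 24 h post-dose. DMSO served as negative control and baseline.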

[11] = ATG_XTT_Cytotoxicity: Cytotoxicity Assessment in the Attagene TRANS-FACTORIAL HepG2 Assay (AID 2283584)
Procedure, shortened: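 24 h chemical exposure of reporter-transfected HepG2; XTT signal loss vs DMSO indicates cytotoxicity.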

[12] = TOX21_p53_BLA_p3_viability: Viability Assessment in the Tox21 HCT-116 p53 Agonism Beta-lactamase Assay, Phase 3 (AID 2283593);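 further: cells exposed to compound for 16 h before reading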
Procedure, shortened: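 Cellular ATP was quantified by CellTiter-Glo luminescence, read after 30 min at room temperature. Beforehand, HCT116 cells (4000/well) received compound 5 h post-seeding, 217-fold diluted from DMSO, then incubated 16 h at 37C.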

[13] = TOX21_p53_BLA_p4_viability: Viability Assessment in the Tox21 HCT-116 p53 Agonism Beta-lactamase Assay, Phase 4 (AID 2283597);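 further: hits lower the luminescence signal meaning cytotoxicity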
Procedure, shortened: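 Luminescent ATP readout (CellTiter-Glo, 30 min, room temperature) in the same wells as the p53 bla ratio. HCT116 cells were treated for 16 h at 37C with DMSO-dissolved compounds.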

[14] = target: Nuclear receptor subfamily 1 group I member 3 (Homo sapiens) (UniProt Q14994); assay: ATG_CAR_TRANS: Attagene TRANS-FACTORIAL HepG2 Assay for human Constitutive Androstane Receptor (CAR) (AID 2282969); conditions: HepG2 Attagene TRANS-FACTORIAL CAR reporter;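 further: activators raise reporter mRNA above DMSO so AC50 marks induction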
Procedure, shortened: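 Readout is reporter mRNA induction, quantified by fluorescent primer extension and capillary electrophoresis after RT-PCR. Cells were HepG2 transiently carrying chimeric NR-Gal4 constructs with GAL4-UAS reporters, treated for 24 h; activity scored upward from DMSO.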

[15] = ACEA_ER_AUC_viability: ACEA Biosciences xCELLigence Real-Time Cell Analysis on Estrogen Receptor Agonism for Viability (AID 2283782);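 further: continuous compound exposure with impedance area under curve over 80 h; hit means loss of impedance signal meaning reduced cell growth or viability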
Procedure, shortened: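 T-47D; phenol red-free RPMI1640 + 10% CS-FBS; 8 conc., 1:4 serial, max 100 uM final, ≤0.5% DMSO; n = 2; continuous exposure; impedance monitored to 80 h post-dose; AUC vs DMSO.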

[16] = target: Retinoic acid receptor RXR-alpha (Homo sapiens) (UniProt P19793); assay: ATG_RXRa_TRANS: Attagene TRANS-FACTORIAL HepG2 Assay for human Retinoid X Receptor alpha (RXRa) (AID 2283012)
Sequence of Retinoic acid receptor RXR-alpha (Homo sapiens) (P19793 whole entry, looked up, the tested form may be a part): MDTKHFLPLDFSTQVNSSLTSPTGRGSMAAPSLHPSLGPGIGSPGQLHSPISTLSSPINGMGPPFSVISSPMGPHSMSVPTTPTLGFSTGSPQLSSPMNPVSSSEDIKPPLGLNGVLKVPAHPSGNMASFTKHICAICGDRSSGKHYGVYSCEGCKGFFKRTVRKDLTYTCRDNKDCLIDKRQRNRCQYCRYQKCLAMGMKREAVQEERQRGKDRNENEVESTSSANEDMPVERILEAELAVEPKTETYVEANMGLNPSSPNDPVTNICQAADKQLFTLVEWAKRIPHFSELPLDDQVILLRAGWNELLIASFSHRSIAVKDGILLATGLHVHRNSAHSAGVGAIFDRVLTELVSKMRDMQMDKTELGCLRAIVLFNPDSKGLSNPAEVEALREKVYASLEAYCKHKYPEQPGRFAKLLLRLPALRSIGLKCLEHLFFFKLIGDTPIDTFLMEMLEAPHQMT
Procedure, shortened: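 HepG2 cells transiently transfected with multiplexed GAL4-UAS reporter units and chimeric NR-GAL4 fusions, dosed 24 h. Reporter mRNA measured by RT-PCR, FAM labelling, HpaI digestion and capillary electrophoresis; gain-of-signal fitted relative to DMSO baseline.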

[17] = target: human Vitamin D Receptor (VDR), VDR (gene 7421) (UniProt P11473); assay: ATG_VDR_TRANS: Attagene TRANS-FACTORIAL HepG2 Assay for human Vitamin D Receptor (VDR) (AID 2283022)
Sequence of human Vitamin D Receptor (VDR), VDR (gene 7421) (P11473 whole entry, looked up): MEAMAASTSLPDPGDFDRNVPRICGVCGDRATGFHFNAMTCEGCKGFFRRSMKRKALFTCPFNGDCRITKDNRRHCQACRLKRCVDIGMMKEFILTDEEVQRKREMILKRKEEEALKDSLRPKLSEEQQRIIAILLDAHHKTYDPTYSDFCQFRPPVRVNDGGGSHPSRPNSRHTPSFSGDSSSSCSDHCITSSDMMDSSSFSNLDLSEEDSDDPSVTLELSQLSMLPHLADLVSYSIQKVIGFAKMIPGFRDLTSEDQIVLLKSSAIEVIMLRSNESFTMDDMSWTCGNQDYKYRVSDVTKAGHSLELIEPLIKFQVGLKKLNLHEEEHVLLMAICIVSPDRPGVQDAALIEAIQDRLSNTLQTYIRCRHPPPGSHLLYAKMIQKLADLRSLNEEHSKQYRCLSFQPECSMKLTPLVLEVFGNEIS
Procedure, shortened: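 Multiplexed TRANS reporter in HepG2; 24 h treatment; reporter mRNA by RT-PCR plus capillary electrophoresis; upregulation scored relative to DMSO.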

[18] = CCTE_Harrill_HTTr_Viability_MCF7: CCTE's 6-hour Cell Viability Assessment for the High-Throughput Transcriptomics (HTTr) Platform, in MCF-7 cells cultured in DMEM + 10% fetal bovine serum, Harrill Lab (AID 2284010; active means hit-call score of the fitted dose curve at least 0.9, where 1 is the maximum; inactive means score below 0.9)
Procedure, shortened: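 Membrane integrity was scored by high-content imaging of propidium iodide dye exclusion after a 6 h exposure across an eight-point dilution series. Data were fitted bidirectionally relative to DMSO as negative control and baseline.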

[19] = CCTE_Harrill_HTTr_Apoptosis_MCF7: CCTE's 6-hour Apoptosis Assessment for the High-Throughput Transcriptomics (HTTr) Platform, in MCF-7 cells cultured in DMEM + 10% fetal bovine serum, Harrill Lab (AID 2284011; active means hit-call score of the fitted dose curve at least 0.9, where 1 is the maximum; inactive means score below 0.9)
Procedure, shortened: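 Apoptosis in MCF-7 cells grown in DMEM with 10% fetal bovine serum was scored after a six hour exposure by high content imaging of caspase-3/7 activation (CellEvent Caspase 3/7 Green), with DMSO serving as negative control and baseline.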

[20] = target: Bile acid receptor (Homo sapiens) (UniProt Q96RI1); assay: ATG_IR1_CIS: Attagene CIS-FACTORIAL HepG2 Assay for human Nuclear Receptor Subfamily 1 Group H Member 4 (NR1H4), IR1 submotif (AID 2282946; active means hit-call score of the fitted dose curve at least 0.9, where 1 is the maximum; inactive means score below 0.9); conditions: IR1 reporter transcription, actives raise or lower the signal
Procedure, shortened: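 Cells (human HepG2) carry transiently transfected cis-promoter reporter transcription units. Compounds are incubated 24 h, total RNA is reverse-transcribed and amplified, and labelled fragments are resolved by capillary electrophoresis. Curves use DMSO as baseline.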

Measured: AC50

CC1(C)S[C@@H]2[C@H](NC(=O)[C@H](N)c3ccccc3)C(=O)N2[C@H]1C(=O)O
not listed: [14] | [15] | [16] | [17] | [18] | [19] | [20]
inactive: all other assays above

CC/C=C\CCCCCO
inactive: [14] | [2] | [6] | [9] | [10] | [11] | [12] | [13] | [15]

CCCCCCCCCCC1CO1 (centres undefined)
inactive: [1] | [5] | [7] | [16] | [10] | [17] | [11]
active: [15] 32.9 µM

CC1=C(CC=O)C(C)(C)CCC1
active: [15] 64.2 µM
inactive: [3] | [4] | [5] | [7] | [8] | [16] | [17]

COC(OC)C(C)c1ccccc1 (centres undefined)
inactive: [1] | [9] | [16] | [10] | [17] | [11] | [13]
active: [15] 20.7 µM

C=CN1CCCCCC1=O
inactive: [3] | [6] | [9] | [17] | [11] | [12]

CN(C)CCC(c1ccc(Cl)cc1)c1ccccn1 (centres undefined)
inactive: [4] | [12] | [13] | [15] | [18] | [19]

CCCCn1cc[n+](C)c1
inactive: [3] | [4] | [5] | [16] | [10] | [11]

CC(C)n1c(/C=C/[C@@H](O)C[C@@H](O)CC(=O)O)c(-c2ccc(F)cc2)c2ccccc21
active: [1] 36.3 µM | [7] 5.07 µM | [13] 43.3 µM
inactive: [2] | [3] | [4] | [6] | [16] | [12] | [13] | [18] | [19]

CCCCCCCC#N
inactive: [1] | [2] | [3] | [4] | [5] | [16] | [10] | [15]

CC/C=C/CCO
inactive: [20] | [3] | [5] | [9] | [10] | [17] | [11] | [13]

CC(=O)Nc1c(I)c(NC(C)=O)c(I)c(C(=O)O)c1I
inactive: [2] | [5]

c1ccc2c(c1)Oc1ccccc1S2
inactive: [14] | [2] | [6] | [10] | [17] | [11] | [12] | [13]

O=[N+]([O-])c1ccc2nc[nH]c2c1
not listed: [2] | [4] | [6] | [12] | [13] | [14] | [16] | [17]
inactive: all other assays above

O=C(O)/C=C/C(=O)O
inactive: [2] | [3] | [5] | [8] | [10] | [17] | [11] | [15] | [18] | [19]
